The whole screen tested about 410,000 compounds, of which about 1,200 (0.29%) were called active. About 2% were inconclusive and are not listed. Calls come from the whole dose curve; as a rule, active = well fitted activation curve with a large enough effect; inconclusive = small, poorly fitted or top-dose-only effect; inactive = flat fitted curve, though single readings scatter. The entries come from a sample that favours actives as a whole. A call without a number means that no potency is given here.
Potency is the fitted concentration of half-maximal effect.

The experiment is described as follows: qHTS of Nrf2 Activators. Note: nearly all actives have a fitted effect of over 65% in size. The following applies: AREc32 ARE-luciferase reporter (MCF7-derived line), luminescence, 24 h; series mostly up to 46.1 µM. In short, it runs like this:
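Reporter line AREc32 (ARE-Fluc), seeded overnight in OPTI-MEM with 5% FBS; compound pin-transferred, 24 hr at 37 deg C, 5% CO2; luminescent read-out.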
For the compound `O=C(Nc1c(-c2ccc(F)cc2)nc2ccccn12)c1cccc(F)c1`, the Potency entry is “inactive”.

As to `O=C(c1ccc(F)cc1)N1CCCC(C(=O)N2CCCCC2)C1` (stereo not given), the Potency result is “inactive”.

As for `CCOc1ccccc1C(=O)Nc1ccc2c(c1)N(C)C(=O)c1ccccc1S2`, the Potency result is “inactive”.

Take `O=C(Nc1cccc2ccccc12)c1onc2c1CCCC2`: the Potency is 12.6 µM (active).

On to `CCc1cc2c(cc(C(=O)OC)n2Cc2nc(-c3ccc(C)cc3)oc2C)s1`, for which the Potency result is “inactive”.

For `CCC(=O)Nc1cccc(-c2nc3cc(C)ccc3o2)c1`, the Potency result was “inactive”.

With `COc1ccc(N2C(=O)C3C(C2=O)C(C(=O)c2ccccc2)N2CCCC32)cc1` (stereo not given), the Potency was 12.6 µM (active).

`Cc1ccc(-c2nc(SCc3ccc(Br)cc3)n3[nH]c(=O)cc3n2)cc1`: the Potency entry is “inactive”.

Regarding `COCOc1cc(O)c(C(=O)/C=C/c2ccc(OCOC)c(OCOC)c2)c(OCOC)c1`, the Potency result is “inactive”.

With `Cc1c(CCNC(=O)c2ccc(C(F)(F)F)cc2)sc2nc(-c3ccc(F)cc3)nn12`, the Potency entry was “inactive”.

Regarding `CSc1ccccc1NC(=O)CCS(=O)(=O)c1nc(-c2cccs2)cc(C(F)(F)F)n1`, the Potency entry was “inactive”.

In the case of `O=C(Nc1cc(-c2nc3ccccc3o2)ccc1Cl)c1cc([N+](=O)[O-])ccc1N1CCOCC1`, the Potency entry was “inactive”.

Turning to `O=C(Nc1cc(-c2nc3ncccc3o2)ccc1Cl)c1ccco1`, the Potency is 6.31 µM (active).

On to `CCOC(=O)c1ccc2c(c1)N(Cc1cccc(OC)c1)C(=O)c1ccccc1S2(=O)=O`, for which the Potency result is “inactive”.

Regarding `CCC(C(=O)Nc1cc(OC)ccc1OC)n1c(=O)c(C(F)(F)F)nc2ccccc21` (stereo not given), the Potency result was “inactive”.

Turning to `CCc1cccc(NC(=O)COC(=O)c2cc(=O)c3ccccc3o2)c1`, the Potency is 14.1 µM (active).

On to `CC(C)(C)OC(=O)N1CCC(c2c(C(=O)NCCc3ccsc3)cnn2-c2ccc(F)cc2F)CC1`, for which the Potency entry was “inactive”.

As for `Cc1cccc(NC(c2cccc(F)c2)c2ccc3ccc(C)nc3c2O)n1` (stereo not given), the Potency entry was “inactive”.

With `CC(=O)N1CCN(S(=O)(=O)c2c(F)cc(F)c(Cl)c2F)CC1`, the Potency was 11.2 µM (active).

On to `Cc1ccccc1CNC(=O)Cn1c(C)c2cnn(-c3ccccc3)c(=O)c2c1C`, for which the Potency entry is “inactive”.

Regarding `CCN(CC)c1cc(NC2CCCCC2)c2c3c(onc13)-c1ccccc1C2=O`, the Potency result is “inactive”.

Regarding `COc1ccc(Cc2nnc(SCC(=O)c3cccc([N+](=O)[O-])c3)n2C)cc1`, the Potency entry was “inactive”.

Consider `O=c1[nH]nc(SCCS(=O)(=O)c2ccc(F)cc2)n1-c1ccccc1C(F)(F)F`, for which the Potency was 11.2 µM (active).

`Cc1csc(NC(=O)C2CCN(S(=O)(=O)c3ccccc3)CC2)n1`: the Potency entry is “inactive”.

On to `O=C(CSc1nc(Nc2ccc(F)c(F)c2)c2ccccc2n1)c1ccc(Cl)cc1`, for which the Potency entry was “inactive”.

For `CN(C)C(=O)CSc1n[nH]c(-c2ccco2)n1`, the Potency entry was “inactive”.

Take `COc1ccc(OCCCC(=O)OC(C)C(=O)Nc2ccccc2[N+](=O)[O-])cc1` (stereo not given): the Potency result is “inactive”.

Consider `CCOc1cc(NC(=O)c2ccccc2C(=O)O)c(OCC)cc1NC(=O)c1ccccc1F`, for which the Potency result was “inactive”.

For `Cc1cccc(C(=O)Nc2ccc(-c3nc4ncccc4o3)cc2C)c1`, the Potency result was “inactive”.

Turning to `CCOCC(=O)Nc1cc(OC)c(Cl)cc1OC`, the Potency entry was “inactive”.

As to `CC(=O)c1ccc(NC(=O)CSc2c(C(C)C)cnc3c2c(=O)n(C)c(=O)n3C)cc1`, the Potency entry was “inactive”.

As to `COc1cccc(N2CC(NC(=O)/C=C\c3ccccc3)CC2=O)c1` (stereo not given), the Potency entry was “inactive”.

For `COc1cc(NC(=O)c2cc(C3CC3)nc3c2c(C)nn3-c2ccccc2)cc(OC)c1`, the Potency entry was “inactive”.

For `CCc1nn(CC(=O)NCC(C)c2ccccc2)c(=O)c2cc3occc3n12` (stereo not given), the Potency entry was “inactive”.

In the case of `COc1ccccc1NC(=O)c1cc(S(=O)(=O)NCCc2ccccc2)ccc1F`, the Potency entry was “inactive”.

For `Cc1cccc(NC(=O)Cn2nc(-c3ccc(Cl)cc3)c3ccccc3c2=O)c1`, the Potency entry is “inactive”.

`O=C(c1ccc(F)cc1)n1c(=S)nc2ccccn21`: the Potency is 2.51 µM (active).

With `S=c1[nH]nc(-c2ccco2)n1/N=C/c1ccccc1`, the Potency was 10 µM (active).

In the case of `S=c1[nH]nc(/C=C/c2ccccc2)o1`, the Potency entry is “inactive”.

For the compound `Cc1cc(NC(=O)c2ccc(-c3ccc(Cl)cc3)o2)cc(-c2nc3ncccc3o2)c1O`, the Potency entry is “inactive”.

Values taken from PubChem BioAssay AID624171 (National Center for Advancing Translational Sciences (NCATS), 2012).
